Data taken from PubChem BioAssay (NCATS).
Records with an inconclusive call do not appear. Calls come from the whole dose curve; as a rule, active = well fitted inhibition curve with a large enough effect; inconclusive = small, poorly fitted or top-dose-only effect; inactive = flat fitted curve, though single readings scatter.

biological target: Luciferin 4-monooxygenase (Photinus pyralis) (UniProt P08659); experiment: Biochemical firefly luciferase enzyme assay for NPC (AID 624030);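 note: 0% = DMSO and -100% = full luciferase inhibition by PTC124 control; nearly all actives have a fitted effect of over 70% in size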; details: purified P. pyralis luciferase, luminescence, 5 min; series mostly up to 24.9 µM; activity change, negative = inhibition: at the top concentration
Excerpt: Charcot-Marie-Tooth-Association [CMTA] National Center for Advancing Translational Sciences [NCATS] Charcot-Marie-Tooth (CMT) disease was first characterized by Jean-Martin Charcot and Pierre Marie in France and, independently, by Howard Henry Tooth in England in 1886. CMT is one of the most common inherited neurological diseases, affecting approximately 1 in 2,500 Americans. […] The most prevalent type of CMT is known as CMT1A and caused by a duplication of the PMP22 gene which leads to over-expression of this protein. PMP22 is a glycosylated intrinsic membrane protein accounting for 2-5% of the myelin protein content, and its over-expression results in demyelination and subsequently axonal loss. A pair of cellular transcription-based assays was developed in the S16 rat Schwann cell lines (Hai, M., et al., 2002) stably transfected with orthogonal reporters - firefly luciferase (Fluc) and beta-lactamase (beta-Lac) - whose expression is driven by an intronic regulatory element of the PMP22 gene (Jones, E.A., et al., 2011) to recapitulate endogenous expression of PMP22. A comprehensive library of approved drugs, the NCGC Pharmaceutical Collection (Huang, R., et al., 2011), was screened in the cross-validating platform of the orthogonal reporter assays to identify drug modulators inhibitory towards PMP22 expression. A set of counter-screens was devised to address non-specific activity of the library. An ATP-dependent CellTiter-Glo assay (developed by Promega Corp) was utilized to control cell viability. In addition, biochemical Fluc enzyme assay was performed to assess direct inhibition of the Fluc enzymatic activity. References Hai, M., Muja, N., DeVries, G.H., Quarles, R.H. and Patel, P.I. Comparative analysis of Schwann cell lines as model systems for myelin gene transcription studies. J Neurosci Res, 2002. 69(4): pp 497-508 Huang, R., Southall, N., Wang, Y., Yasgar A., Shinn P., Jadhav, A. , Nguyen, D.-T. and Austin, C.P., The NCGC pharmaceutical collection: a comprehensive resource of clinically approved drugs enabling repurposing and chemical genomics. Sci Transl Med, 2011. 3(80): p. 80ps16.
Compounds were transferred to the plates in 23nl, and one microliter/well luciferase enzyme-buffer solution (10 nM P. pyralis luciferase and 50 mM Tris Acetate final concentrations) was dispensed yielding a final reaction volume of […]. Luciferase luminescence was measured by a ViewLux plate reader within 5 minutes of enzyme-buffer addition. The % activity was determined by normalizing to the average readings of PTC124 (a positive control) relative to DMSO (0% Activity). The concentration-effect curves were then classified based on curve quality (r2), response magnitude and degree of measured activity.

Sequence of Luciferin 4-monooxygenase (Photinus pyralis) (P08659 whole entry, looked up): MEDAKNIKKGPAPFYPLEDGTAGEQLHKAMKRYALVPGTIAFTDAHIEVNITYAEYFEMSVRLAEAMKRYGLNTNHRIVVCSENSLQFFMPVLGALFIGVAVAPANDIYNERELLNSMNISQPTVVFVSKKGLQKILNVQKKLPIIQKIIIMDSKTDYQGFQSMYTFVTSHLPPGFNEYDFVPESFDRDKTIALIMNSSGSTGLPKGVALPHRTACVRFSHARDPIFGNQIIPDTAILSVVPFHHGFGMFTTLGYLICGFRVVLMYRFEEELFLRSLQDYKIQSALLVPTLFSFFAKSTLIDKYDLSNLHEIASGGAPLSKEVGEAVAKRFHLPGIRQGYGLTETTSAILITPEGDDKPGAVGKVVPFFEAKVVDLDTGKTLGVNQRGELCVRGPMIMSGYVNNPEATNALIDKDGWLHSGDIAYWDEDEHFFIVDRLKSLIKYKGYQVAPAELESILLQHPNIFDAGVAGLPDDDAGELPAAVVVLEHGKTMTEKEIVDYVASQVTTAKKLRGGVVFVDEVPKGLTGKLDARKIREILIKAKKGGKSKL

Activity change, negative = inhibition, inactive:
CC1(C)SC2C(N3C(=O)C(c4ccccc4)NC3(C)C)C(=O)N2C1C(=O)O (stereo not given) 5.89% [at 58.6 µM]
C[C@@]12C=CC(=O)C=C1CCC1C3CC(O)[C@@](O)(C(=O)CO)[C@]3(C)CC(O)[C@]12F (stereo not given in full) 22.5% [at 58.6 µM]
CCOC(=O)[C@H](CCc1ccccc1)N[C@@H](C)C(=O)N1[C@H](C(=O)O)C[C@H]2CCC[C@@H]21 -0.271% [at 58.6 µM]
CCC1OC(=O)C(C)[C@@H](O[C@H]2C[C@@](C)(OC)C(O)C(C)O2)C(C)[C@@H](O[C@@H]2OC(C)CC(N(C)C)C2O)[C@@](C)(O)CC(C)C(=O)[C@@H](C)C(O)[C@]1(C)O (stereo not given in full) 4.36% [at 58.6 µM]
CCN[C@@H]1CN(CCCOC)S(=O)(=O)c2sc(S(N)(=O)=O)cc21 0.0933%
CC[C@H](Cc1c(I)cc(I)c(N)c1I)C(=O)O -2.74%
C=CCOc1ccccc1OC[C@H](O)CNC(C)C 1.53%
CN1CCCN=C1/C=C\c1cccs1 -0.272% [at 58.6 µM]
Clc1ccc(CC[C@H](Cn2ccnc2)Sc2c(Cl)cccc2Cl)cc1 3.11%
NCc1ccccc1CC(=O)N[C@@H]1C(=O)N2C(C(=O)O)=C(CSc3nnnn3CC(=O)O)CS[C@@H]12 -3.95%
CO[C@]12C(COC(N)=O)C3=C(C(=O)C(C)=C(N)C3=O)N1CC1NC12 (stereo not given in full) -3.08% [at 58.6 µM]
C[C@@H]1O[C@H](O[C@@H]2\C=C/C=C\C=C/C=C\C[C@H](C)OC(=O)/C=C\[C@H]3O[C@@H]3C[C@H](O)C[C@]3(O)C[C@@H](O)[C@@H](C(=O)O)[C@H](C2)O3)[C@@H](O)[C@H](N)[C@@H]1O (stereo in doubt) 1.05% [at 58.6 µM]
CNC[C@H](O)c1ccc(OC(=O)C(C)(C)C)c(OC(=O)C(C)(C)C)c1 -2.54%
O=C(O)[C@@H](O)[C@@H](O)[C@@H](O[C@H]1O[C@@H](CO)[C@@H](O)[C@@H](O)[C@@H]1O)[C@@H](O)CO -3.61%
CCN(CC)CCOC(=O)[C@@H](Cc1cccc2ccccc12)C[C@@H]1CCCO1 2.45%
O=C(O)[C@@H]1[C@@H]2C[C@H]3c4[nH]c5ccccc5c4CCN3C[C@@H]2CC[C@@H]1O -5.48%
NCC1O[C@@H](OC2C(N)C[C@H](N)[C@@H](O[C@H]3OC(CO)C(O)C(N)C3O)C2O)C(N)C(O)C1O (stereo not given in full) 16.7% [at 58.6 µM]
CO[C@H]1[C@H](O[C@H]2O[C@@H](C)[C@@H](O[C@@H]3C[C@](C)(O)[C@H](O)[C@H](C)O3)[C@@H](N(C)C)[C@@H]2O)[C@@H](CC=O)C[C@@H](C)[C@@H](O[C@H]2CC[C@H](N(C)C)[C@H](C)O2)/C=C\C=C/C[C@@H](C)OC(=O)C[C@H]1O 4.46%
CCC[C@@H]1O[C@@H]2C[C@@H]3[C@H]4CCC5=CC(=O)C=C[C@@]5(C)[C@H]4[C@H](O)C[C@@]3(C)[C@@]2(C(=O)CO)O1 -0.589% [at 58.6 µM]
CCC(=O)O[C@@]1(C(=O)CCl)C(C)CC2C3CCC4=CC(=O)C=C[C@@]4(C)[C@]3(F)C(O)C[C@]21C (stereo not given in full) 1.85% [at 58.6 µM]
CC1CCC(C(C)C)C(=O)C1 (stereo not given) -21% [at 58.6 µM]
C[C@@H]1C[C@H]2[C@@H]3C[C@H](F)C4=CC(=O)C=C[C@@]4(C)[C@]3(F)[C@H](O)C[C@]2(C)[C@@]1(O)C(=O)CO -0.623%
CC(=O)N[C@@H]1C(O)OC(CO)C(O)C1O (stereo not given in full) 2.55% [at 58.6 µM]
NC[C@@H]1O[C@H](O[C@@H]2[C@H](O[C@@H]3O[C@H](CO)[C@@H](O)[C@@H]3O)[C@@H](O)[C@@H](N)C[C@H]2N)[C@@H](N)[C@H](O)[C@@H]1O 2.55%
CC1(C)[C@@H](OC(=O)CCC(=O)O)CC[C@@]2(C)[C@H]1CC[C@@]1(C)[C@H]2C(=O)C=C2[C@H]3C[C@](C)(C(=O)O)CC[C@]3(C)CC[C@@]21C -2.12%
CCC(=O)O[C@@H]1[C@H](C)O[C@H](O[C@H]2[C@@H](N(C)C)[C@H](O)[C@@H](O[C@@H]3[C@@H](CC=O)C[C@@H](C)[C@@H](O)/C=C\C=C/C[C@@H](C)OC(=O)C[C@@H](OC(=O)CC)[C@H]3OC)O[C@H]2C)C[C@]1(C)O -0.518%
CCC(C)C(=O)OC1CC(O)C=C2C=CC(C)C(CCC(O)CC(O)CC(=O)O)C21 (stereo not given) 2.27% [at 58.6 µM]
O=C(O)[C@@H](O)[C@@H](O)[C@@H](O)[C@@H](O)C(=O)O (tested in a mixture with another compound) -1.28% [at 58.6 µM]
CC(C)(C)NC(=O)[C@@H]1CC[C@@H]2[C@@H]3CC[C@@H]4NC(=O)C=C[C@@]4(C)[C@H]3CC[C@]21C 0.76%
CCC1OC(=O)CC(O)C(C)[C@@H](O[C@@H]2OC(C)[C@H](O[C@@H]3C[C@@](C)(O)C(O)C(C)O3)C(N(C)C)C2O)[C@H](CC=O)CC(C)C(=O)/C=C/C(C)=C/[C@@H]1COC1OC(C)C(O)C(OC)[C@@H]1OC (stereo not given in full) 7.01% [at 58.6 µM]
O=C(O)C(O)C(O)C(O)C(O)C(=O)O (stereo not given) -0.395% [at 58.6 µM]
CC1=C(C(=O)O)N2C(=O)[C@@H](NC(=O)[C@@H](N)c3ccc(O)cc3)[C@@H]2SC1 5.59%
C#C[C@]1(O)CCC2C3CCC4=CC(=O)CCC4C3CC[C@@]21C (stereo not given in full) 15.5% [at 58.6 µM]
Cc1onc(-c2ccccc2Cl)c1C(=O)N[C@H]1C(=O)N2[C@H]1SC(C)(C)[C@H]2C(=O)O 5.19%
CC(=O)[C@@]1(O)CC[C@H]2[C@H]3C[C@@H](C)C4=CC(=O)C=C[C@]4(C)[C@@]3(F)[C@@H](O)C[C@]21C 1.06%
C[C@@H]1Cc2ccccc2N1NC(=O)c1ccc(Cl)c(S(N)=O)c1 (stereo not given in full) 0.83%
CCOC(=O)Oc1c(OC)cc(C(=O)O[C@H]2C[C@H]3CN4CCc5c([nH]c6cc(OC)ccc56)[C@@H]4C[C@H]3[C@@H](C(=O)OC)[C@@H]2OC)cc1OC -0.734%
CCOC(=O)O[C@]1(C(=O)COC(=O)CC)CC[C@@H]2[C@@H]3CCC4=CC(=O)C=C[C@@]4(C)[C@H]3[C@H](O)C[C@]21C 0.144%
CN[C@H]1[C@@H](O)[C@@H](NC)[C@@H]2O[C@@]3(O)C(=O)C[C@@H](C)O[C@H]3O[C@H]2[C@H]1O 4.48%
COCC(=O)Nc1c(I)c(C(=O)NC[C@@H](O)CO)c(I)c(C(=O)N(C)C[C@@H](O)CO)c1I -0.094%
